Laboratory results reported in PubChem BioAssay (NCI).
This is part of a sample that, as a whole, favours compounds with a hit. Of some 83,000 tested, about 20% had one in any assay.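 Testing used 96-well plates and a 48-hour single-concentration exposure. Example: -40 means 40% of the starting cells died.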 A number with no mark means an inactive call. Activity calls are given as the source filed them.

test system: SN12C renal; experiment: NCI-60 one-dose screen, 48 h (100 = growth as untreated, 0 = no growth, -100 = all killed); conditions: 10 µM unless noted
Procedure: Growth inhibition of the SN12C human tumor cell line is measured as a screen for anti-cancer activity. Cells are grown in 96 well plates and exposed to the test compound for 48 hours. Compounds are tested at a single concentration, which is 10^-5 M for most compounds. The reported endpoint is percent growth (GI% or GIPRCNT), where numbers from 0 - 100% represent growth inhibition, and numbers from -100% - 0 represent cell death. For example, a value of 40 represents 60% growth inhibition. A value of 0 means no net growth occurred over the course of the experiment. A value of -40 indicates 40% of cells at the beginning of the experiment died by the end of the experiment. A value of -100 means all cells are dead at the end of the experiment.
NCI-60 Human Tumor Cell Lines Screen was performed using the standard one-dose NCI protocol, which is described in more detail at https://dtp.cancer.gov/discovery_development/nci-60/default.htm.
Compounds with GIPRCNT values below 10 were considered active. Activity score was based on GIPRCNT using the following formula: […]
Score is 0 for GIPRCNT values of 100 or above, 50 for GIPRCNT values of 0, and 100 for GIPRCNT values of -100.

SMILES | growth
COC(=O)c1cc(=O)nc(N/N=C/c2ccc(C)cc2)s1 | 110%
O=Cc1nc2ccccc2[nH]1 | 101%
N#C/C(=C\c1ccc(-c2ccc(Cl)cc2)o1)c1nc(-c2ccco2)cs1 | 92.8%
C[Si](C)(C)Cc1ccccc1 | 108%
Cc1ccc(Nc2c(C(N)=O)cnc3ccc(S(=O)(=O)Nc4cc(C)on4)cc23)cc1 | 97.9%
CC(C)(C)c1cc(-n2c(-c3ccc(Cl)cc3)nc3cc(C(=O)Nc4ccc(Cl)cc4)ccc32)n[nH]1 | 66.9%
Nc1nc2c(c(=O)[nH]1)C(c1ccc3c(c1)OCO3)C=C(C(=O)O)N2 (stereo not given) | 113%
COc1cccc(-c2nn(-c3ccccc3)cc2-c2ccnc(NCCCNS(=O)(=O)c3ccc(Br)cc3)c2)c1 | 57.1%
O=C(c1ccccc1)C(CN1CCOCC1)c1ccccc1 (stereo not given) | 28.1%
CC(=O)N1N=C(c2ccc(C)cc2)CC1c1ccc(Oc2ccc(Br)cc2)cc1 (stereo not given) | 78.5%
C#CCC(C)(O)/C=C/C1=C(C)CCCC1(C)C (stereo not given) | 99.2%
S=c1[nH]nc2ccccn12 | 106%
N#Cc1cnc2cc(OC[C@@H](O)CO)c(NC(=O)CC3CSSC3)cc2c1Nc1ccc(OCc2cccc(F)c2)c(Cl)c1 | -70.3% (active)
Oc1cc(/C=C/c2nc(N3CCOCC3)c3cc(Cl)c(Cl)cc3n2)cc(O)c1O | 104%
COc1cc(/C=C/c2cc(/C=C/c3ccc(O)c(OC)c3)n(-c3ccc(Cl)cc3)c(=O)n2)ccc1O | 80.8%
COc1cc2c3c(c4c5ccccc5[nH]c4c2c(OC)c1OC)C(=O)N(O)C3=O | 46.6%
OCC(CO)(CCl)CCl | 98.3%
COc1ccc(-c2c(-c3nc4ccc(N5CCOCC5)cc4[nH]3)[nH]c(C)c2C(C)=O)cc1 | 52.6%
O=C1/C(=C\C(Cl)=C/c2ccc([N+](=O)[O-])cc2)SC(=S)N1CCc1ccc(O)cc1 | -9.23% (active)
Cn1cc(-c2csc(-c3cn(C(=O)OC(C)(C)C)c4ccccc34)n2)c2cccnc21 | 87.6%

SMILES | growth
CCc1ccc(-c2ccc(Nc3ccccc3)nn2)cc1S(N)(=O)=O | 88.6%
O=C(O)c1cccc2c1C(=O)N(c1ccc3c(c1)Cc1ccccc1-3)C2=O | 111%
COc1cc2c(cc1-c1c(C)noc1C)ncc1nc(C3CCC(F)(F)CC3)n([C@@H](C)COC(F)F)c12 | 58.5%
COc1cc2nc(Cl)nc(Nc3cccc(C(=O)/C=C/c4ccc(Br)cc4)c3)c2cc1OC | 80.8%
C=C(C)[C@@H]1CC[C@]2(C)CC[C@]3(C)[C@H](CC[C@@H]4[C@@]5(C)CCCNC(C)(C)[C@@H]5CC[C@]43C)[C@@H]12 | 82.1%
CC1(C)C(=O)/C(=C\c2ccccn2)C[C@]2(C)[C@H]3CC[C@@H]4[C@@H](C(=O)/C=C/c5ccccn5)CC[C@@]4(C)[C@]3(C)CC[C@@H]12 | -4.12% (active)
COC(=O)[C@]12CC[C@@H](C(=O)/C=C/c3cccnc3)[C@@H]1[C@H]1CC[C@@H]3[C@@]4(C)C/C(=C/c5cccnc5)C(=O)C(C)(C)[C@@H]4CC[C@@]3(C)[C@]1(C)CC2 | -77.8% (active)
NC1=C(C/C(N)=N\O)C(c2ccccc2Cl)c2c(ccc3ccccc23)O1 (stereo not given) | 91.3%
Cn1cc(-c2csc(-c3cn(C(=O)OC(C)(C)C)c4ccc(Br)cc34)n2)c2cccnc21 | 87.4%
COc1cc(-c2cc(-c3nc4ccc(F)cc4[nH]3)[nH]n2)cc(OC)c1OC | 33.8%
N#CC1C(=N)Cc2ccccc2-c2ccccc21 (stereo not given) | 54.2%
Cn1cc(-c2csc(-c3cn(CCN)c4ccc(F)cc34)n2)c2cccnc21 | 76%
CC(=O)OC[C@]12CC[C@@H](/C(C)=N/O)[C@@H]1[C@H]1CC[C@@H]3[C@@]4(C)CCCNC(C)(C)[C@@H]4CC[C@@]3(C)[C@]1(C)CC2 | 75.3%
O=C1/C(=C\c2ccc(Br)o2)SC(=S)N1CCc1ccc(O)cc1 | 86.9%
CCCC1CCCCN1C(=O)OCC(C)C (stereo not given) | 102%
O=C(NO)c1ccc(Cn2c(=O)n(-c3ccccc3)c(=O)c3ccccc32)cc1 | 44.1%
O=C1CN(c2ccccc2)C(=O)C1C(=O)Nc1ccc(Cl)c(Cl)c1 (stereo not given) | 17.6% [100 µM]
COC1=C(Br)C(=O)C(OC)=C(Br)C1=O | 95.2%
OCC1OC(n2cnc3c(Cl)ncnc32)CC1O (stereo not given) | 96.5%
O=S(=O)(NCCCNc1cc(-c2cn(-c3ccccc3)nc2-c2cccc(O)c2)ccn1)c1ccc(F)cc1 | 47.3%
